# Measurements as given in PubChem BioAssay (Tox21).
# Values without a mark were called inactive. Results filed as inconclusive are left out. Where a call stands in place of a potency, no number is given. The source made the active and inactive calls. Unless noted, the call rests on the fitted dose curve; in most records, active means well fitted curve in the direction sought with a large enough effect in the repeat runs; inconclusive means weak or mixed curves; inactive means no such curve, though single readings can be large; an effect the other way counts as inactive or inconclusive.
# Columns and labels:
# [1] = A CellTox Green Cytotoxicity Assay to monitor cytotoxicity in HepG2 cells - 8 hour (AID 1224890); further: nearly all actives have a fitted effect of over 45% in size
# In short: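 HepG2 cells were seeded together with the CellTox Green dye at 600 cells/well, left 5 h at 37 C/5% CO2, then given compounds in DMSO. Fluorescence from dye bound to dead-cell DNA was read repeatedly over 40 h of treatment at 37 C.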
# [2] = qHTS assay to identify small molecule antagonists of the estrogen receptor alpha (ER-alpha) signaling pathway using the BG1 cell line in the presence of 0.1 nM 17-beta-estradiol - cell viability counter screen (AID 1259241); further: nearly all actives have a fitted effect of over 40% in size
# In short: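 Following 5 days in phenol red-free medium with charcoal-stripped serum, VM7Luc4E2 cells received test compounds alongside 0.1 nM 17beta-estradiol (final) at 37C for 22 hr. Live cells were then quantified via protease-substrate fluorescence.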
# [3] = qHTS assay to identify small molecule antagonists of the androgen receptor (AR) signaling pathway using the MDA cell line in the presence of 0.5 nM R1881 - cell viability counter screen (AID 1259242); further: nearly all actives have a fitted effect of over 45% in size
# In short: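 MDA-kb2 cells (human breast carcinoma, stably carrying MMTV-luciferase reporter) were exposed to compounds with 0.5 nM R1881 (final) for 16 hr at 37C, 0% CO2; viability then read as live-cell protease fluorescence (CellTiter-Fluor, 30 min) in the same wells.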
# [4] = qHTS assay to identify small molecule HDAC inhibitors (AID 1259364); further: top concentration of the series differs between compounds; nearly all actives have a fitted effect of over 45% in size
# In short: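 Wild-type HCT-116 cells were plated overnight, exposed to compounds for 2 h at 37 °C, then given HDAC-Glo class I/II luminogenic reagent for 30 min at room temperature before luminescence was read.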
# [5] = qHTS assay to identify small molecule HDAC inhibitors - cell viability counter screen (AID 1259365); further: series mostly up to about 92 µM; nearly all actives have a fitted effect of over 50% in size
# In short: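 HCT-116 wild-type, overnight attachment; 2hr drug exposure, 37C; CellTiter-Glo luminescent ATP readout after 30min RT.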
# [6] = qHTS assay to identify small molecule agonists of the sonic hedgehog signaling (Shh) pathway - cell viability counter screen (AID 1259366); further: nearly all actives have a fitted effect of over 50% in size
# In short: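 Compounds in DMSO were pin-transferred onto 3T3 Gli1-Luc cells that had settled 4hr; plates then stood 24hr at 37C and 5% CO2. One hour before the end, CellTiter-Fluor was added and fluorescence recorded.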
# [7] = qHTS assay to identify small molecule antagonists of the sonic hedgehog signaling (Shh) pathway - cell viability counter screen (AID 1259367); further: nearly all actives have a fitted effect of over 55% in size
# In short: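 NIH/3T3-derived Gli1-Luc reporter cells (2,000 per well) rested 4 hr at 37 C, then received DMSO compounds plus conditioned medium. After 23 hr of treatment, CellTiter-Fluor was added for 1 hr at 37C and fluorescence read.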
# [8] = qHTS assay to identify small molecule agonists of the sonic hedgehog signaling (Shh) pathway (AID 1259368; calls by dose curve; further: series mostly up to about 92 µM; nearly all actives have a fitted effect of over 15% in size)
# In short: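 NIH/3T3-derived 3T3Gli1-Luc cells carrying a stably integrated Gli1 response element–firefly luciferase reporter were plated, left 4 hr at 37 C, then given compounds in DMSO for 24 hr. Luminescence was read 30 min after adding luciferase reagent.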
# [9] = qHTS assay to identify small molecule antagonists of the sonic hedgehog signaling (Shh) pathway (AID 1259369; calls by dose curve; further: nearly all actives have a fitted effect of over 45% in size)
# In short: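 NIH/3T3-derived 3T3Gli1-Luc cells with stably integrated Gli1-Luc reporter were preincubated 4hr at 37 C, then given compounds in DMSO plus Shh conditioned medium and incubated 24hr. Firefly luciferase luminescence read after 30min reagent at room temperature.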
# [10] = qHTS assay to identify small molecule agonists of the androgen receptor (AR) signaling pathway in the presence of an antagonist - cell viability counter screen (AID 1259379); further: series mostly up to about 92 µM; nearly all actives have a fitted effect of over 25% in size
# In short: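 MDA-kb2 human breast carcinoma cells (stable MMTV-luciferase, AR/GR responsive) were seeded 3,000 cells/well, pre-incubated 5 hr at 37C without CO2, then given 3.0uM nilutamide and compounds at 15 concentrations for 16 hr. Viability was read by CellTiter-Fluor fluorescence.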
# [11] = qHTS assay to identify small molecule agonists of the estrogen receptor beta (ER-beta) signaling pathway - cell viability counter screen (AID 1259380); further: nearly all actives have a fitted effect of over 30% in size
# In short: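 ER-beta-UAS-bla HEK293T cells in medium with 2% charcoal-stripped FBS were preincubated 6 hr at 37C, dosed with compound in DMSO for 16 hr, then after the bla read, CellTiter-Glo was added for 30 min at room temperature; luminescence recorded.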
# [12] = qHTS assay to identify small molecule antagonists of the estrogen receptor beta (ER-beta) signaling pathway - cell viability counter screen (AID 1259382); further: series mostly up to about 92 µM; nearly all actives have a fitted effect of over 55% in size
# In short: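 ER-beta-UAS-bla HEK293T cells (2,000/well, 2% charcoal-stripped FBS) were pre-incubated 6 hr at 37C, then given compound plus 1nM final 17-beta-estradiol for 16 hr. Viability was read in the same wells by CellTiter-Glo luminescence after 30 min at room temperature.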
# [13] = qHTS assay to identify small molecule agonists or antagonists of the thyroid stimulating hormone receptor (TSHR) signaling pathway - wild type cell line counter screen (AID 1259384; calls by dose curve)
# In short: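 Wild-type HEK293 cells were plated 18 h at 37 C/5% CO2, pin-dosed with compound plus Ro20-1724 medium, held 30 min at room temperature, then given cAMP-d2 and anti-cAMP-cryptate; fluorescence was read after 1 h. Fifteen concentrations, triplicate.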
# [14] = biological target: Estrogen receptor (Homo sapiens) (UniProt P03372); assay: qHTS assay to identify small molecule agonists of the estrogen receptor alpha (ER-alpha) signaling pathway in the presence of an antagonist (AID 1259383; calls by dose curve; further: top concentration of the series differs between compounds; nearly all actives have a fitted effect of over 15% in size)
# In short: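 VM7Luc4E2 cells (endogenous full-length ER-alpha, 4×ERE-luciferase) were precultured 5 days in phenol red-free medium with 10% charcoal-stripped FBS, given 10.0nM ICI-182,780 (final), then treated with compounds at 15 concentrations for 22hr at 37C; luminescence read with ONE-Glo.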
# [15] = biological target: Estrogen receptor (Homo sapiens) (UniProt P03372); assay: qHTS assay to identify small molecule antagonists of the estrogen receptor alpha (ER-alpha) signaling pathway using the BG1 cell line in the presence of 0.1 nM 17-beta-estradiol (AID 1259244); further: nearly all actives have a fitted effect of over 50% in size
# In short: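 VM7Luc4E2 cells (endogenous full-length ER-alpha, stable 4xERE-luciferase) were grown 5 days in phenol red-free medium with charcoal-stripped FBS, then exposed 22 h at 37C to compounds plus 0.1 nM (final) 17beta-estradiol; ONE-Glo luminescence read-out.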
# [16] = biological target: Androgen receptor (Homo sapiens) (UniProt P10275); assay: qHTS assay to identify small molecule antagonists of the androgen receptor (AR) signaling pathway using the MDA cell line in the presence of 0.5 nM R1881 (AID 1259243); further: potency means the concentration at half of the fitted maximal effect; nearly all actives have a fitted effect of over 50% in size
# In short: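 MDA-kb2 human breast carcinoma cells carrying an MMTV-luciferase reporter (AR- and GR-responsive) were plated, rested 5 hr at 37C, dosed with compounds, then stimulated with 0.5 nM R1881 (final) for 16 hr; luminescence was read after ONE-Glo.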
# [17] = biological target: Estrogen receptor beta (Homo sapiens) (UniProt Q92731); assay: qHTS assay to identify small molecule agonists of the estrogen receptor beta (ER-beta) signaling pathway (AID 1259377; active means well fitted activation curve with a large enough effect in the signal ratio in the repeat runs, not every such curve was filed as active; the % refers to the signal ratio)
# In short: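 qHTS in ER-beta-UAS-bla HEK293T cells: 6 hr settling, then 16 hr compound at 37C, then LiveBLAzer substrate 2 h at RT before fluorescence reading.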
# [18] = biological target: Estrogen receptor beta (Homo sapiens) (UniProt Q92731); assay: qHTS assay to identify small molecule antagonists of the estrogen receptor beta (ER-beta) signaling pathway (AID 1259378; active means well fitted inhibition curve with a large enough effect in the signal ratio in the repeat runs, not every such curve was filed as active; the % refers to the signal ratio)
# In short: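 ER-beta-UAS-bla HEK293T (GripTite) cells in 2% charcoal-stripped FBS medium were preincubated 6 hr at 37C, dosed with compound, then stimulated with 1 nM E2 (final) for 16 hr; beta-lactamase reporter read by B/G FRET fluorescence after 2 hr substrate loading.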
# [19] = biological target: Androgen receptor (Homo sapiens) (UniProt P10275); assay: qHTS assay to identify small molecule agonists of the androgen receptor (AR) signaling pathway in the presence of an antagonist (AID 1259381; calls by dose curve; further: nearly all actives have a fitted effect of over 15% in size)
# In short: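 MDA-kb2 human breast carcinoma cells carrying an MMTV-luciferase reporter (AR- and GR-responsive) were treated with compounds at 15 concentrations plus 3.0uM final nilutamide for 16hr at 37C without CO2; luminescence was read after ONE-Glo addition.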
# Estrogen receptor (Homo sapiens), sequence (P03372 whole entry, looked up): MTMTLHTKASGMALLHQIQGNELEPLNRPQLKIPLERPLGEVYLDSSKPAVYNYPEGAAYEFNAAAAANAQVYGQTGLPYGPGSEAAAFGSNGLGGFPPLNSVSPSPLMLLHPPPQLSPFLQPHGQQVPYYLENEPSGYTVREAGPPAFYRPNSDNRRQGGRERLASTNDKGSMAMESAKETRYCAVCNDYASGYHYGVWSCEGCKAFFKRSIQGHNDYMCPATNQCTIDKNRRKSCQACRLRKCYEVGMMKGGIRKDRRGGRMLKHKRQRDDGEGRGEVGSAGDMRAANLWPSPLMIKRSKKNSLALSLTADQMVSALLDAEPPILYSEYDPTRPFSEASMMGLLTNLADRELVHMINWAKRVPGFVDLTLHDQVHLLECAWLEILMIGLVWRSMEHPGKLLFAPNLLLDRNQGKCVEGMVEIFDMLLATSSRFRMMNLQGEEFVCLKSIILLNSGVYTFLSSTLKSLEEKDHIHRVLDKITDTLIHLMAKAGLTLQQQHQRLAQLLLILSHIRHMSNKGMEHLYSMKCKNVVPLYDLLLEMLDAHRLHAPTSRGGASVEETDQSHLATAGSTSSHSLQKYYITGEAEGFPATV
# Estrogen receptor beta (Homo sapiens), sequence (Q92731 whole entry, looked up): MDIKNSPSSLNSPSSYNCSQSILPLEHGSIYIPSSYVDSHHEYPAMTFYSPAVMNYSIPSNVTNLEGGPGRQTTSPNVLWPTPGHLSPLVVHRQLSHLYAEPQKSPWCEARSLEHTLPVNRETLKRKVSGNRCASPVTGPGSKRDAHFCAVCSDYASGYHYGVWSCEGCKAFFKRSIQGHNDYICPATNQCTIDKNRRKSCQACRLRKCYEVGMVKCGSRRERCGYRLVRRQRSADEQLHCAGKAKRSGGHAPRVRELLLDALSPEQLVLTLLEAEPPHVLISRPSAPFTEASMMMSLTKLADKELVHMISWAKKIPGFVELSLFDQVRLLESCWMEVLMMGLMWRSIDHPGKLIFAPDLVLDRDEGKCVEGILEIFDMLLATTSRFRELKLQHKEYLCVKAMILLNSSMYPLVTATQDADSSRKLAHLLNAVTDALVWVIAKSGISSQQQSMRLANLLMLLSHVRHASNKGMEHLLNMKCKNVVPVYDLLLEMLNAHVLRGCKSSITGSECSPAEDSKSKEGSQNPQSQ
# Androgen receptor (Homo sapiens), sequence (P10275 whole entry, looked up): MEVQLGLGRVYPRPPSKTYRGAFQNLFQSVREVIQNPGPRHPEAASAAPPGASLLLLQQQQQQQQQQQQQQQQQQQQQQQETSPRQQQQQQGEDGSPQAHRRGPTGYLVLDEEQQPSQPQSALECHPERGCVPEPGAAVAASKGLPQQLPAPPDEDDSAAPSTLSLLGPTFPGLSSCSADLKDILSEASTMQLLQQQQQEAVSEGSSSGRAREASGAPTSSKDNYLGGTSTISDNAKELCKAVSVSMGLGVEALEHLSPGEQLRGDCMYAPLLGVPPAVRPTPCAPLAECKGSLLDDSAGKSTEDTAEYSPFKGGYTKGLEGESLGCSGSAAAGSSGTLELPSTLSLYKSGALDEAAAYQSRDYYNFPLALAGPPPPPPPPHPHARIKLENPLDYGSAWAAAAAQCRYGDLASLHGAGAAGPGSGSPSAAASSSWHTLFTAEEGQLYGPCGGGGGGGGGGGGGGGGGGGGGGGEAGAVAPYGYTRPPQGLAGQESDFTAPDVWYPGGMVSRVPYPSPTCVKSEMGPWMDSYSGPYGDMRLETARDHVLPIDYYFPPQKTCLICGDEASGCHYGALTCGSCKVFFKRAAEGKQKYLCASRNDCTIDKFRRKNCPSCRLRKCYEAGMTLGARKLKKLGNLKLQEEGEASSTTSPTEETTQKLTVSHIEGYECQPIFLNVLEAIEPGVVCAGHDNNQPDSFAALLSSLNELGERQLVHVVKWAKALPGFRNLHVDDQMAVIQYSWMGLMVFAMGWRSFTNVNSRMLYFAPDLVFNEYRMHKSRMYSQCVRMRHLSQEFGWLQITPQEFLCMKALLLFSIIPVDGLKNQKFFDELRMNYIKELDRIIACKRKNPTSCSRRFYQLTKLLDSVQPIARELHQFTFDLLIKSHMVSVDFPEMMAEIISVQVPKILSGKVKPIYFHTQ
smiles,measurement,setting,value
COC(CC(C)CCCC(C)(C)O)OC (stereo unspecified),Potency,[1],inactive
same,Potency,[2],inactive
same,Potency,[3],inactive
same,Potency,[4],inactive
same,Potency,[5],inactive
same,Potency,[6],inactive
same,Potency,[7],inactive
same,Potency,[8],inactive
same,Potency,[9],inactive
same,Potency,[10],inactive
same,Potency,[11],inactive
same,Potency,[12],inactive
same,Potency,[13],inactive
Cc1ccc(NC(=O)N(C)C)cc1NC(=O)N(C)C,Potency,[1],inactive
same,Potency,[2],inactive
same,Potency,[3],inactive
same,Potency,[4],inactive
same,Potency,[5],inactive
same,Potency,[6],inactive
same,Potency,[7],inactive
same,Potency,[8],inactive
same,Potency,[10],inactive
same,Potency,[11],inactive
same,Potency,[12],inactive
same,Potency,[14],inactive
COC(=O)c1sccc1S(N)(=O)=O,Potency,[1],inactive
same,Potency,[2],inactive
same,Potency,[15],inactive
same,Potency,[4],inactive
same,Potency,[5],inactive
same,Potency,[6],inactive
same,Potency,[7],inactive
same,Potency,[8],inactive
same,Potency,[9],inactive
same,Potency,[10],inactive
same,Potency,[11],inactive
same,Potency,[12],inactive
same,Potency,[14],inactive
Cc1cc(CCCOc2c(C)cc(-c3noc(C(F)(F)F)n3)cc2C)on1,Potency,[1],inactive
same,Potency,[2],inactive
same,Potency,[16],26.6 µM (active)
same,Potency,[4],inactive
same,Potency,[5],inactive
same,Potency,[6],inactive
same,Potency,[7],inactive
same,Potency,[8],inactive
same,Potency,[9],inactive
same,Potency,[17],inactive
same,Potency,[18],inactive
same,Potency,[10],inactive
same,Potency,[11],inactive
same,Potency,[19],inactive
same,Potency,[12],inactive
same,Potency,[13],inactive
CC(C)N=C=NC(C)C,Potency,[1],inactive
same,Potency,[2],inactive
same,Potency,[3],inactive
same,Potency,[4],inactive
same,Potency,[5],inactive
same,Potency,[6],inactive
same,Potency,[7],inactive
same,Potency,[8],inactive
same,Potency,[10],inactive
same,Potency,[12],inactive
same,Potency,[14],inactive
CCCCCCCCCCCCCCN(C)C,cytotoxicity increase,[1],-1.47% [at 15.8 µM]
same,"activity change, negative = cytotoxicity",[2],0.479% [at 19 µM]
same,"viability change, negative = cytotoxic",[3],-2.29% [at 19 µM]
same,"activity change, negative = cytotoxicity",[5],3.73% [at 19 µM]
same,"viability change, negative = cytotoxic",[6],-0.743% [at 19 µM]
same,"viability change, negative = cytotoxic",[7],4.21% [at 19 µM]
same,activity change,[8],"1.14% [at 18.9 µM, active compounds read high]"
same,"activity change, negative = inhibition",[9],19.6% [at 19 µM]
same,activation,[17],-2.25% [at 19 µM]
same,"activity, negative = inhibition",[18],3.58% [at 19 µM]
same,"activity change, negative = cytotoxicity",[10],-0.611% [at 19 µM]
same,"activity change, negative = cytotoxicity",[11],-12.9% [at 19 µM]
same,"activity change, negative = cytotoxicity",[12],-7.95% [at 19 µM]
same,activation,[14],2.36% [at 19 µM]
same,cAMP activity change,[13],"-2.36% [at 18.9 µM, active compounds read high]"
CC(C)(C)CCCCCCOC(=O)c1ccccc1C(=O)OCCCCCCC(C)(C)C,Potency,[1],inactive
same,Potency,[2],inactive
same,Potency,[15],inactive
same,Potency,[4],inactive
same,Potency,[5],inactive
same,Potency,[6],inactive
same,Potency,[7],inactive
same,Potency,[8],inactive
same,Potency,[9],inactive
same,Potency,[17],inactive
same,Potency,[18],inactive
same,Potency,[10],inactive
same,Potency,[11],inactive
same,Potency,[12],inactive
same,Potency,[14],inactive
same,Potency,[13],inactive
